# Results reported in PubChem BioAssay (Tox21).
# Unmarked numbers belong to inactive results. Inconclusive results are not listed. Entries that show only a call come without a potency. The source made the active and inactive calls. Unless noted, calls follow the shape of the full dose curve.
# Columns and labels:
# [1] = Nuclear factor erythroid 2-related factor 2/antioxidant responsive element (Nrf2/ARE) small molecule agonists: qHTS cell viability counter screen in human keratinocytes (AID 1919968; active = well fitted curve in the direction sought with a large enough effect in the repeat runs; an effect the other way counts as inactive or inconclusive; also: nearly all actives have a fitted effect of over 55% in size)
# In short: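 Seed 1,500 KeratinoSens cells per well, then incubate 5 h at 37 C/5% CO2. Add compounds in DMSO and incubate 23 h. Add CellTiter-Fluor, wait 1 h and read fluorescence.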
# [2] = Nuclear factor erythroid 2-related factor 2/antioxidant responsive element (Nrf2/ARE) small molecule agonists: luciferase reporter gene qHTS assay in human keratinocytes (AID 1919969); also: nearly all actives have a fitted effect of over 35% in size; also: potency is read from the fitted curve at half-maximal effect
# [3] = biological target: Gonadotropin-releasing hormone receptor (Homo sapiens) (UniProt P30968); test: Human gonadotropin-releasing hormone receptor (GnRHR) small molecule agonists, calcium flux assay in GnRHR-HEK293 cells (AID 1920063); also: nearly all actives have a fitted effect of over 35% in size
# Chain of Gonadotropin-releasing hormone receptor (Homo sapiens) (P30968 whole entry, looked up): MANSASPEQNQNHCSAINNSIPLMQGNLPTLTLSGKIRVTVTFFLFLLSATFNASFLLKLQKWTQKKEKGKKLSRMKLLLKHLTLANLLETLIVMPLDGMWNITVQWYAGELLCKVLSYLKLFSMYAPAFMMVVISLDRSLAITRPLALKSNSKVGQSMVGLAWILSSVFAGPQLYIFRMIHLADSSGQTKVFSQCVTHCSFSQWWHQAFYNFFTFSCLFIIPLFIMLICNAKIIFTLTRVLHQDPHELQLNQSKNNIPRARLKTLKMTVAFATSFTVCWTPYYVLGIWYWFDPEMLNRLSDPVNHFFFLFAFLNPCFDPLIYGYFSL
# In short: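 Cells: HEK293 stably expressing human GnRHR. Steps: overnight (18 h) culture, 1 h calcium dye loading at 37 C, compound addition, kinetic fluorescence read at 480/540 nm. Each compound tested at 15 concentrations in triplicate.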
# [4] = biological target: KiSS-1 receptor (Homo sapiens) (UniProt Q969F8); test: Human kisspeptin (KISS1R) small molecule agonists, calcium flux assay in KISS1R-HEK293 cells (AID 1920064; active = well fitted curve in the direction sought with a large enough effect in the repeat runs; an effect the other way counts as inactive or inconclusive)
# Chain of KiSS-1 receptor (Homo sapiens) (Q969F8 whole entry, looked up): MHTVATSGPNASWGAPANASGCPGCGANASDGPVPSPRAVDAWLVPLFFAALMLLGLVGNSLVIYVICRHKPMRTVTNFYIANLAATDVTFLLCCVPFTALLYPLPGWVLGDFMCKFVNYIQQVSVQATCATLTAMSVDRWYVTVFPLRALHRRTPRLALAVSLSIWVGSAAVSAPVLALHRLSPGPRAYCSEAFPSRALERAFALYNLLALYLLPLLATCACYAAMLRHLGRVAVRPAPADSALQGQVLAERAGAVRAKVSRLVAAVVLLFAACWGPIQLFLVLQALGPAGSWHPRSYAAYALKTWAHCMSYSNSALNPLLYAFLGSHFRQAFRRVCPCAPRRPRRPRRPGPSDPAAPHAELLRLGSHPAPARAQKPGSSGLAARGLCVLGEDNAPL
# In short: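 Cells plated and incubated 18 h; dye added, 1 h at 37 C; compounds in DMSO pinned in; signal read at 480/540 nm every second for 3 min. Each compound tested at 15 concentrations in triplicate.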
# [5] = G protein-coupled receptor (GPCR) small molecule agonists, calcium flux assay: HEK293 wild type cell line counter screen (AID 1920065)
# In short: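 Counter-screen of the Tox21 10K library for non-specific calcium release: dye-loaded cells received compounds in DMSO and were monitored by kinetic fluorescence (480/540 nm, 3 min). Fifteen concentrations, run in triplicate.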
# [6] = p53 small molecule agonists, cell-based qHTS assay with human liver microsomes: qHTS cell viability counter screen (AID 1963579); also: nearly all actives have a fitted effect of over 45% in size
# In short: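 Luminescent CellTiter-Glo read-out, 30 min at room temperature, gauged cytotoxicity in p53RE-bla cells exposed 16 h at 37 C to DMSO-dissolved compounds with metabolic activation by human liver microsomes and NADPH, each 0.5 mg/mL final.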
# [7] = p53 small molecule agonists, cell-based qHTS assay with rat liver microsomes: qHTS cell viability counter screen (AID 1963580); also: nearly all actives have a fitted effect of over 45% in size
# In short: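 Viability is assessed in parallel with the p53 reporter read: HCT-116 p53RE-bla cells receive compounds plus rat microsomes and NADPH (0.5 mg/mL final apiece), incubate 16 h at 37 C, and then CellTiter-Glo luminescence is recorded.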
# [8] = p53 small molecule agonists, cell-based qHTS assay: qHTS cell viability counter screen (AID 1963581); also: nearly all actives have a fitted effect of over 45% in size
# In short: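 Cells: HCT-116 with p53 response element-driven beta-lactamase. Treatment: 16 h, 37 C, compounds in DMSO. Read: CellTiter-Glo luminescence after 30 min RT.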
# [9] = p53 small molecule agonists, cell-based qHTS assay (AID 1963582; active = well fitted activation curve with a large enough effect in the signal ratio in the repeat runs, not every such curve was filed as active; the % refers to the signal ratio)
# In short: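 Quantitative HTS in p53RE-bla cells: after a 5 h settling period, compounds delivered in DMSO were left on cells for 16 h at 37 C, and reporter induction was measured as fluorescence following 2 h substrate loading.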
# [10] = biological target: 5-hydroxytryptamine receptor 2A (Homo sapiens) (UniProt P28223); test: 5-hydroxytryptamine receptor 2A (HTR2A) small molecule antagonists, cell-based qHTS assay (AID 1963586); also: nearly all actives have a fitted effect of over 45% in size
# Chain of 5-hydroxytryptamine receptor 2A (Homo sapiens) (P28223 whole entry, looked up): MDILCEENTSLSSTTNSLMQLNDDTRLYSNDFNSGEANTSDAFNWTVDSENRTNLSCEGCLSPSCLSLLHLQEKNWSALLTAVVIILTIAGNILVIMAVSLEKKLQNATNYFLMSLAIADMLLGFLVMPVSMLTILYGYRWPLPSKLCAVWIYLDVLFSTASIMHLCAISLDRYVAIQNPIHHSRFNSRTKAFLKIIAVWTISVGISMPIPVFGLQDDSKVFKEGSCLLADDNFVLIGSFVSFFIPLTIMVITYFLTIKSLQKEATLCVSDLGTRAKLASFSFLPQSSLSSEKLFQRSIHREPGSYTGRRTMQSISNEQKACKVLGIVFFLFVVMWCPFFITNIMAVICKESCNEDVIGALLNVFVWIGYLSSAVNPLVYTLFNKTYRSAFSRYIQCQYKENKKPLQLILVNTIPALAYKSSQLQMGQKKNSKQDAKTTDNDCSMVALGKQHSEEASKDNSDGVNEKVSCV
# In short: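 Antagonist-mode intracellular calcium assay: DOI (4 nM) added after 5 min compound pre-incubation at room temperature to dye-loaded HTR2A-CHO cells. Fluorescence followed for 3 min, sampled every second.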
# [11] = biological target: 5-hydroxytryptamine receptor 2A (Homo sapiens) (UniProt P28223); test: 5-hydroxytryptamine receptor 2A (HTR2A) small molecule agonists, cell-based qHTS assay (AID 1963587); also: nearly all actives have a fitted effect of over 30% in size
# In short: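 CHO cells stably expressing human HTR2A, plated 18 h, loaded with calcium dye 1 h at 37 C. Agonist mode: compounds added and intracellular calcium fluorescence recorded kinetically for 2 min at 1 sec intervals.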
# [12] = biological target: Muscarinic acetylcholine receptor M1 (Homo sapiens) (UniProt P11229); test: Cholinergic receptor muscarinic 1 (CHRM1) small molecule antagonists, cell-based qHTS assay (AID 1963588); also: nearly all actives have a fitted effect of over 40% in size
# Chain of Muscarinic acetylcholine receptor M1 (Homo sapiens) (P11229 whole entry, looked up): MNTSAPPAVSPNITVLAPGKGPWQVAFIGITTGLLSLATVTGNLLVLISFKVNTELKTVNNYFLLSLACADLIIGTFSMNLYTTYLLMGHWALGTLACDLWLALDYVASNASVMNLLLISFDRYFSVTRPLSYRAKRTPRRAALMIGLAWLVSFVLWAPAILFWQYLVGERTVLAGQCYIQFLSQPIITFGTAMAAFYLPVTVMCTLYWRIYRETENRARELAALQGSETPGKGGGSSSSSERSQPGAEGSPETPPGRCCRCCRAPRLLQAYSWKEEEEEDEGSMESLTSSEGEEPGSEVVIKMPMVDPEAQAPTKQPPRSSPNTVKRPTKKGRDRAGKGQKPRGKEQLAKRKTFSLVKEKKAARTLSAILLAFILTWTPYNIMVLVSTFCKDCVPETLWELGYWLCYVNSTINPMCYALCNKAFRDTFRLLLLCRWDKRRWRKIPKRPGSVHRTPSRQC
# In short: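 CHRM1-CHO calcium-flux assay, antagonist mode. Cells were seeded 18 h, dye-loaded 1 h at 37 C and given compound for 5 min at RT, then acetylcholine was added at 50nM. FDSS fluorescence was read 3 min; 15 concentrations, three runs.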
# [13] = biological target: Muscarinic acetylcholine receptor M1 (Homo sapiens) (UniProt P11229); test: Cholinergic receptor muscarinic 1 (CHRM1) small molecule agonists, cell-based qHTS assay (AID 1963589); also: nearly all actives have a fitted effect of over 35% in size
# In short: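 Agonist-mode qHTS in CHO cells stably carrying human muscarinic M1. Intracellular calcium is tracked by fluorescence every second after compound transfer; each compound runs at 15 concentrations in three independent runs.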
# [14] = cAMP Responsive Elements (CRE) small molecule agonists, cell-based qHTS assay (AID 1963590)
# In short: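 Agonist mode qHTS in CRE-bla HEK 293T cells: compounds dosed from DMSO for 3 h at 37 C/5% CO2, followed by LiveBLAzer B/G FRET substrate for 2 h at room temperature.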
# [15] = cAMP Responsive Elements (CRE) small molecule antagonists, cell-based qHTS assay (AID 1963591; active = well fitted inhibition curve with a large enough effect in the signal ratio in the repeat runs, not every such curve was filed as active; the % refers to the signal ratio)
# In short: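 Antagonist mode: test compounds are co-incubated with the adenylyl cyclase activator NKH477 (0.25 uM final) on CRE-bla HEK293T cells for 3 h at 37 °C, followed by LiveBLAzer substrate loading.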
# [16] = biological target: Beta-2 adrenergic receptor (Homo sapiens) (UniProt P07550); test: Adrenergic beta2 receptor (ADRB2) small molecule antagonists, cell-based qHTS assay (AID 1963592); also: series mostly up to about 92 µM; nearly all actives have a fitted effect of over 50% in size
# Chain of Beta-2 adrenergic receptor (Homo sapiens) (P07550 whole entry, looked up): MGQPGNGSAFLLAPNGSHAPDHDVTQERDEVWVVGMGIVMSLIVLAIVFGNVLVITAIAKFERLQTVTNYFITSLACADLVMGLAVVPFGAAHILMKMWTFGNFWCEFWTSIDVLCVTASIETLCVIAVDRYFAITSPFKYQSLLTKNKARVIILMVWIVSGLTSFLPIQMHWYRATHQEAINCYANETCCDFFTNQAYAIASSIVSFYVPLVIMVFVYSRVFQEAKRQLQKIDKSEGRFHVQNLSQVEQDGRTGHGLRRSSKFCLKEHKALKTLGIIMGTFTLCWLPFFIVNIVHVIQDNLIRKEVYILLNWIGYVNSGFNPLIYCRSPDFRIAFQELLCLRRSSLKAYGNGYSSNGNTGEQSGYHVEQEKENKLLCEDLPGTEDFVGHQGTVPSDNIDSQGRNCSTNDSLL
# In short: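 Cells (CHO, stable ADRB2 overexpression) incubated 18-20hr at 37C; compounds added from DMSO; agonist mix (1nM isoproterenol, 100uM IBMX, 25uM Ro-20-1724) added; 0.5hr RT; d2-cAMP and anti-cAMP-cryptate added; 1hr RT; 665/615 nm read.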
# [17] = biological target: Beta-2 adrenergic receptor (Homo sapiens) (UniProt P07550); test: Adrenergic beta2 receptor (ADRB2) small molecule agonists, cell-based qHTS assay (AID 1963593);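 also: CHO cells stably overexpressing human ADRB2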
# In short: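 CHO cells stably over-expressing ADRB2 were plated overnight at 37C, then dosed with compounds plus a stimulation mix containing 100uM IBMX and 25uM Ro-20-1724 for 0.5hr at room temperature. cAMP was measured by HTRF competition, 1hr.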
# [18] = biological target: D(2) dopamine receptor (Homo sapiens) (UniProt P14416); test: Dopamine D2 receptor (DRD2) small molecule agonists, cell-based qHTS assay (AID 1963594); also: nearly all actives have a fitted effect of over 35% in size
# Chain of D(2) dopamine receptor (Homo sapiens) (P14416 whole entry, looked up): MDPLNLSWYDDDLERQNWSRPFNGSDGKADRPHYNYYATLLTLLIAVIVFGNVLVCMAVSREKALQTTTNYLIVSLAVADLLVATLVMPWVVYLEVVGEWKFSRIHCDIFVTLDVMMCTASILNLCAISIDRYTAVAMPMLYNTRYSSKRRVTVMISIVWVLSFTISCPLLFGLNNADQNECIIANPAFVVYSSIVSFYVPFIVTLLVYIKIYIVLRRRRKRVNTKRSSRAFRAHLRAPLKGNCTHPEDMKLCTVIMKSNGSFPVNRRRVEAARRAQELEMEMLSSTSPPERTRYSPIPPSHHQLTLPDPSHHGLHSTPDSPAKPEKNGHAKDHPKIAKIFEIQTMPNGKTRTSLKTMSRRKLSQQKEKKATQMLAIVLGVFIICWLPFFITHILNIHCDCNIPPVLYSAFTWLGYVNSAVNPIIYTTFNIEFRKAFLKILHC
# In short: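 HEK293 cells stably expressing human DRD2, pre-treated with PDE inhibitor Ro20-1724 (0.1 mM final) and compound 10 min at room temperature, then stimulated with NKH477 (200nM […]) for 30 min. cAMP read by HTRF (665/620 nm).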
# [19] = biological target: D(2) dopamine receptor (Homo sapiens) (UniProt P14416); test: Dopamine D2 receptor (DRD2) small molecule antagonists, cell-based qHTS assay (AID 1963595; active = well fitted inhibition curve with a large enough effect in the signal ratio in the repeat runs, with a control signal flat; the % refers to the signal ratio)
# In short: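 HEK293 cells stably expressing DRD2 were preincubated with 0.1 mM Ro20-1724, then with compound for 10 min at room temperature. Cells were stimulated with 200 nM NKH477 plus 12 nM quinpirole for 30 min, and cAMP was read by HTRF.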
# [20] = p53 small molecule agonists, cell-based qHTS assay with human liver microsomes (AID 1963577);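 also: p53 response element beta-lactamase reporter cells with liver microsomes plus NADPH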
# In short: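 p53RE-bla cells; 5 h settle, 37 C/5% CO2; cpd + HLM 0.5 mg/mL + NADPH 0.5 mg/mL (final); 16 h 37 C; LiveBLAzer 2 h RT dark; fluorescence readout.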
compound,measurement,setting,value
CCCCCCCCSCC,Potency,[1],inactive
same,Potency,[2],inactive
same,Potency,[3],inactive
same,Potency,[4],inactive
same,Potency,[5],inactive
same,Potency,[6],inactive
same,Potency,[7],inactive
same,Potency,[8],inactive
same,Potency,[9],inactive
same,Potency,[10],inactive
same,Potency,[11],inactive
same,Potency,[12],inactive
same,Potency,[13],inactive
same,Potency,[14],inactive
same,Potency,[15],inactive
same,Potency,[16],inactive
same,Potency,[17],inactive
same,Potency,[18],inactive
same,Potency,[19],inactive
NC[C@H]1O[C@H](O[C@H]2[C@H](O)[C@@H](O[C@H]3O[C@H](CO)[C@@H](O)[C@H](N)[C@H]3O)[C@H](N)C[C@@H]2N)[C@H](N)[C@@H](O)[C@@H]1O,"activity change, negative = cytotoxicity",[1],-0.0182% [at 19 µM]
same,"activity, positive = activation",[2],2.7% [at 19 µM]
same,activity change,[3],"5.96% [at 11.8 µM, stronger effect = higher value]"
same,activation,[4],-0.341% [at 15.8 µM]
same,activation,[5],-0.87% [at 11.8 µM]
same,activation,[20],-1.52% [at 13.5 µM]
same,"activity change, negative = cytotoxicity",[6],-3.3% [at 13.5 µM]
same,"activity change, negative = cytotoxicity",[8],-25.6% [at 13.5 µM]
same,activation,[9],0.52% [at 13.5 µM]
same,"activity, negative = inhibition",[10],6.4% [at 12.7 µM]
same,activation,[11],-0.88% [at 15.9 µM]
same,"activity, negative = inhibition",[12],7.06% [at 12.6 µM]
same,activation,[13],-0.129% [at 15.8 µM]
same,activation,[14],0.862% [at 19 µM]
same,"activity change, negative = inhibition",[15],0.145% [at 18.9 µM]
same,"activity change, negative = inhibition",[16],5.76% [at 19 µM]
same,activation,[17],1.3% [at 19 µM]
same,"activity change, negative = inhibition",[19],13% [at 18.9 µM]
COc1cc(C(=O)N2CCOCC2)cc(OC)c1OC,Potency,[1],inactive
same,Potency,[2],inactive
same,Potency,[3],inactive
same,Potency,[4],inactive
same,Potency,[5],inactive
same,Potency,[6],inactive
same,Potency,[7],inactive
same,Potency,[8],inactive
same,Potency,[9],inactive
same,Potency,[10],inactive
same,Potency,[11],inactive
same,Potency,[12],inactive
same,Potency,[13],inactive
same,Potency,[14],inactive
same,Potency,[15],inactive
same,Potency,[16],inactive
same,Potency,[17],inactive
same,Potency,[18],inactive
same,Potency,[19],inactive
CO[C@H]1C=CO[C@@]2(C)Oc3c(C)c(O)c4c(O)c(c(/C=N/N5CCN(C)CC5)c(O)c4c3C2=O)NC(=O)/C(C)=C\C=C[C@H](C)[C@H](O)[C@@H](C)[C@@H](O)[C@@H](C)[C@H](OC(C)=O)[C@@H]1C,Potency,[1],inactive
same,Potency,[2],inactive
same,Potency,[3],inactive
same,Potency,[4],inactive
same,Potency,[5],inactive
same,Potency,[6],inactive
same,Potency,[7],inactive
same,Potency,[8],inactive
CC(C)(C)NCCO,Potency,[1],inactive
same,Potency,[2],inactive
same,Potency,[3],inactive
same,Potency,[4],inactive
same,Potency,[5],inactive
same,Potency,[6],inactive
same,Potency,[7],inactive
same,Potency,[8],inactive
same,Potency,[9],inactive
same,Potency,[10],inactive
same,Potency,[11],inactive
same,Potency,[12],inactive
same,Potency,[13],inactive
same,Potency,[14],inactive
same,Potency,[15],inactive
same,Potency,[16],inactive
same,Potency,[17],inactive
same,Potency,[18],inactive
same,Potency,[19],inactive
O=C1c2c(O)ccc(Nc3ccc(CCO)cc3)c2C(=O)c2c([N+](=O)[O-])ccc(O)c21,Potency,[1],inactive
same,Potency,[2],30.6 µM (active)
same,Potency,[3],inactive
same,Potency,[4],inactive
same,Potency,[5],inactive
same,Potency,[6],inactive
same,Potency,[7],inactive
same,Potency,[8],inactive
same,Potency,[9],inactive
same,Potency,[10],inactive
same,Potency,[11],inactive
same,Potency,[12],inactive
same,Potency,[13],inactive
COC(=O)c1cc(Cl)ccc1OC,Potency,[1],inactive
same,Potency,[2],inactive
same,Potency,[3],inactive
same,Potency,[4],inactive
same,Potency,[5],inactive
same,Potency,[20],inactive
same,Potency,[6],inactive
same,Potency,[7],inactive
same,Potency,[9],inactive
same,Potency,[10],inactive
same,Potency,[11],inactive
same,Potency,[12],inactive
same,Potency,[13],inactive
same,Potency,[14],inactive
same,Potency,[15],inactive
same,Potency,[16],inactive
same,Potency,[17],inactive
same,Potency,[18],inactive
same,Potency,[19],inactive
Cc1ccc(S(N)(=O)=O)cc1,Potency,[1],inactive
same,Potency,[2],inactive
same,Potency,[3],inactive
same,Potency,[4],inactive
same,Potency,[5],inactive
same,Potency,[20],inactive
same,Potency,[6],inactive
same,Potency,[7],inactive
same,Potency,[8],inactive
same,Potency,[10],inactive
same,Potency,[12],inactive
same,Potency,[13],inactive
same,Potency,[15],inactive
same,Potency,[16],inactive
same,Potency,[18],inactive
same,Potency,[19],inactive
